According to publication PMC7862700, “An all-to-all approach to the identification of sequence-specific readers for epigenetic DNA modifications on cytosine”:

Experiments:
Assay in all cases: DAPPL (digital affinity profiling via proximity ligation, sequencing); 10 mM Tris-HCl pH 7.5, 50 mM NaCl, 1 mM DTT, 4% glycerol, room temperature, 30 min; GST-TFs on glutathione beads, 16-mer random dsDNA library, 0.1% formaldehyde crosslink after washing; high values mean tight binding
Details in all cases: protein: recombinant; tags: N-terminal GST; dsDNA, one strand shown
FLI1 = molecular target: T1, FLI1 (Homo sapiens, UniProt Q01543 1-452)
T1 sequence: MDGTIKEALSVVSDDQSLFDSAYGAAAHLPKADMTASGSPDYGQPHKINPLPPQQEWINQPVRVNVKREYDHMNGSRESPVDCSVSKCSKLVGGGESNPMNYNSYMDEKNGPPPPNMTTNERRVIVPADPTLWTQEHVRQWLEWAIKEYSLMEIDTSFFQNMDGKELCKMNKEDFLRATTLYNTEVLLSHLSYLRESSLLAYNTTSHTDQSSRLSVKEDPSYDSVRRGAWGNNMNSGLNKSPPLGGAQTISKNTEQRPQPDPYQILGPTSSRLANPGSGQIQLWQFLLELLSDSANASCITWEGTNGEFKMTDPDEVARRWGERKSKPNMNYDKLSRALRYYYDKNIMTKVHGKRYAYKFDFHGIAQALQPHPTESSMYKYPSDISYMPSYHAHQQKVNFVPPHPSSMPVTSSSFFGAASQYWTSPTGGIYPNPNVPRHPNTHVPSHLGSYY
Outline: (§1)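 Each value of binding signal is a hexamer's read frequency for a factor divided by the same hexamer's frequency in the tag-only sample. Barcoded, bead-captured GST fusions of human transcription factors made in yeast were pooled with that sample and incubated with 200 nmole of a random double-stranded 16-mer DNA library in Tris/NaCl/DTT/glycerol buffer at room temperature for 30 min. Washing, 0.1% formaldehyde crosslinking, proximity ligation, PCR and Illumina NextSeq500 sequencing followed.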

ELK1 = molecular target: T2, ELK1 (Homo sapiens, UniProt P19419 1-428)
T2 sequence: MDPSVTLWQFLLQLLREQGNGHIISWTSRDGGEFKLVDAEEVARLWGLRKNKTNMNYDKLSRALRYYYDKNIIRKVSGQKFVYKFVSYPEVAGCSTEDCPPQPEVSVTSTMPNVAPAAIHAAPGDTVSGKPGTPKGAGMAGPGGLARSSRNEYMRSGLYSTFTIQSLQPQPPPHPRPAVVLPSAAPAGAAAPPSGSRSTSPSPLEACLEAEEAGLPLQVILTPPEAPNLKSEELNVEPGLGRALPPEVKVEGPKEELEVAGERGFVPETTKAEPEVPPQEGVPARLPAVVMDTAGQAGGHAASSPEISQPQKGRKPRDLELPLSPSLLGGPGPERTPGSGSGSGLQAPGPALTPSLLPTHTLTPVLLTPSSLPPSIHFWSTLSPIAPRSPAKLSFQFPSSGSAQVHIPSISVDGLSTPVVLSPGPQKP
Outline: as §1

GABPA = molecular target: T3, GABPA (Homo sapiens, UniProt Q06546 1-454)
T3 sequence: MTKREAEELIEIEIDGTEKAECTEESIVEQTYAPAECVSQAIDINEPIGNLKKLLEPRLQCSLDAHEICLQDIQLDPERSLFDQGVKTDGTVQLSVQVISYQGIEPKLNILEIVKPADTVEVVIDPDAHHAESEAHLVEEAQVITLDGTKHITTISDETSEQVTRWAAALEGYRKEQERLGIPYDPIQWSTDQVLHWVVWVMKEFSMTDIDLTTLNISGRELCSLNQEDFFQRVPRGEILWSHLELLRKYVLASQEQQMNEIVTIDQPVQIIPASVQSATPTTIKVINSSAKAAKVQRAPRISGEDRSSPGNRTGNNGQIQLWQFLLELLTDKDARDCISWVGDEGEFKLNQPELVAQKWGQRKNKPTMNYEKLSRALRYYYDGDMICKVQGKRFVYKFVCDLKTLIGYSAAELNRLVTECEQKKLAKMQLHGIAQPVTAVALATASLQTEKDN
Outline: as §1

ERG = molecular target: T4, ERG (Homo sapiens, UniProt P11308 1-479)
T4 sequence: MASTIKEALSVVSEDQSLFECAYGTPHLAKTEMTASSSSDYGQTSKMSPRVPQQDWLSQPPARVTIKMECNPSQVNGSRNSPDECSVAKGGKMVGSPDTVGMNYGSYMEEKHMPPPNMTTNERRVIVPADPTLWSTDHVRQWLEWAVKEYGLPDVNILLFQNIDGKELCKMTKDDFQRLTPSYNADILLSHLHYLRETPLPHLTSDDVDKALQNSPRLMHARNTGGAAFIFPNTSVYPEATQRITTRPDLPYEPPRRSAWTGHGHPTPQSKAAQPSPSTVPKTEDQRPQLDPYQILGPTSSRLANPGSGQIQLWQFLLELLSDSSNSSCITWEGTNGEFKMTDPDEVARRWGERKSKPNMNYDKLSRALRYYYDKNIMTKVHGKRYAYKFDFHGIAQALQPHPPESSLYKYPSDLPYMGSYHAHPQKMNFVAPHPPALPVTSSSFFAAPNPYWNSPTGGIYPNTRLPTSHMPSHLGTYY
Outline: as §1

ELF1 = ELF1 (Homo sapiens, UniProt P32519 1-619)
Outline: as §1

EHF = molecular target: T5, EHF (Homo sapiens, UniProt Q9NZC4 1-300)
T5 sequence: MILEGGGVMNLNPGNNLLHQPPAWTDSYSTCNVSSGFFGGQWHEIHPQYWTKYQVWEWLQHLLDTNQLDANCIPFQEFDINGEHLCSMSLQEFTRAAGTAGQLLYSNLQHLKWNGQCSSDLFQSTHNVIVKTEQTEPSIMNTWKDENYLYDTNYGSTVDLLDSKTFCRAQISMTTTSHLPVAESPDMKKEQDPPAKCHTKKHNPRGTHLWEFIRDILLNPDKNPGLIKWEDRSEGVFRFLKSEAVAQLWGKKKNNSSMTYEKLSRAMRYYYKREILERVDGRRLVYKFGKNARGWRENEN
Outline: as §1

SPI1 = SPI1 (Homo sapiens, UniProt P17947 1-270)
Outline: as §1

SPIB = SPIB (Homo sapiens, UniProt Q01892 1-262)
Outline: as §1

ELK3 = molecular target: T6, ELK3 (Homo sapiens, UniProt P41970 1-407)
T6 sequence: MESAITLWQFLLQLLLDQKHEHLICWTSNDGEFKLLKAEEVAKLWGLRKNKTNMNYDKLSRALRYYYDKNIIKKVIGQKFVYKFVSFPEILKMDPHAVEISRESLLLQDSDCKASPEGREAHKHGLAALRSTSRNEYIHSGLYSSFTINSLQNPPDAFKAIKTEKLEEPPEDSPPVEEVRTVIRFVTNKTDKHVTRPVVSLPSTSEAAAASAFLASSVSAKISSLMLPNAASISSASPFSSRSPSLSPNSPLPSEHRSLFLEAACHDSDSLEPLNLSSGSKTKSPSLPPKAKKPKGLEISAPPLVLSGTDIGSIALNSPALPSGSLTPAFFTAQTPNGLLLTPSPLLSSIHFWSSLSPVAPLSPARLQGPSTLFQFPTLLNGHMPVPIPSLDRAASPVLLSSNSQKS
Outline: as §1

Chain of ELF1 (P32519 whole entry): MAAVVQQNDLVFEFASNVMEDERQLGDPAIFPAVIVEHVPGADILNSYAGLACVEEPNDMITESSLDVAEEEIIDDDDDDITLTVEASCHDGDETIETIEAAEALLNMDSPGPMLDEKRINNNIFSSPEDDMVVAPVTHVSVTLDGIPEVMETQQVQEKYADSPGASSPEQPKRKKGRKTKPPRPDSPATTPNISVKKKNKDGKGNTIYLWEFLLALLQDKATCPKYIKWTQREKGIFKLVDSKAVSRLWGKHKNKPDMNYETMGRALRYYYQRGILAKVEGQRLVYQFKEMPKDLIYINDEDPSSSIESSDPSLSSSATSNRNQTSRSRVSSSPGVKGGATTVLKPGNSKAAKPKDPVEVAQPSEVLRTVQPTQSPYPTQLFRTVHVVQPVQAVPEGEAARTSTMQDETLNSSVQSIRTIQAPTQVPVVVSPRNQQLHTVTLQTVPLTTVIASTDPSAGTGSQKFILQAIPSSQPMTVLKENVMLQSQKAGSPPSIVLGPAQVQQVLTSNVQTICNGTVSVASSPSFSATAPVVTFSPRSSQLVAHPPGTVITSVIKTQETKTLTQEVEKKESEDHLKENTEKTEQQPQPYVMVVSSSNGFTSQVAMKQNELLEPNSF
Chain of SPIB (Q01892 whole entry): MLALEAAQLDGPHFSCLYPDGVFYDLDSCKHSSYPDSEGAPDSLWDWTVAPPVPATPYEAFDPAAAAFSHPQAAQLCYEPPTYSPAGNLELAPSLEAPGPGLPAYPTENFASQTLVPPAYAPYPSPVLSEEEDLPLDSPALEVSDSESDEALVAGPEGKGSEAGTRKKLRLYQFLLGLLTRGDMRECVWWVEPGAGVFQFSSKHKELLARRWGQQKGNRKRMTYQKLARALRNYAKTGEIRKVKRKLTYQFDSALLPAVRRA

| Sequence | binding signal (FLI1) | binding signal (ELK1) | binding signal (GABPA) | binding signal (ERG) | binding signal (ELF1) | binding signal (EHF) | binding signal (SPI1) | binding signal (SPIB) | binding signal (ELK3) |
| --- | --- | --- | --- | --- | --- | --- | --- | --- | --- |
| GTACTA | 1.16 fold enrichment (6-mer frequency, TF over GST control) | 1.06 fold enrichment (6-mer frequency, TF over GST control) | 1.12 fold enrichment (6-mer frequency, TF over GST control) | 1.07 fold enrichment (6-mer frequency, TF over GST control) | 1.19 fold enrichment (6-mer frequency, TF over GST control) | 1.14 fold enrichment (6-mer frequency, TF over GST control) | 1.02 fold enrichment (6-mer frequency, TF over GST control) | 1.1 fold enrichment (6-mer frequency, TF over GST control) | 1.02 fold enrichment (6-mer frequency, TF over GST control) |
| TATAAC | 1.22 fold enrichment (6-mer frequency, TF over GST control) | 1.21 fold enrichment (6-mer frequency, TF over GST control) | 1.2 fold enrichment (6-mer frequency, TF over GST control) | 1.28 fold enrichment (6-mer frequency, TF over GST control) | 1.29 fold enrichment (6-mer frequency, TF over GST control) | 1.15 fold enrichment (6-mer frequency, TF over GST control) | 1.12 fold enrichment (6-mer frequency, TF over GST control) | 1.39 fold enrichment (6-mer frequency, TF over GST control) | 1.18 fold enrichment (6-mer frequency, TF over GST control) |
| GATACT | 1.14 fold enrichment (6-mer frequency, TF over GST control) | 1.01 fold enrichment (6-mer frequency, TF over GST control) | 1.2 fold enrichment (6-mer frequency, TF over GST control) | 1.21 fold enrichment (6-mer frequency, TF over GST control) | 1.1 fold enrichment (6-mer frequency, TF over GST control) | 1.21 fold enrichment (6-mer frequency, TF over GST control) | 1.12 fold enrichment (6-mer frequency, TF over GST control) | 1.16 fold enrichment (6-mer frequency, TF over GST control) | 1.09 fold enrichment (6-mer frequency, TF over GST control) |
| TTCGAG | 1.18 fold enrichment (6-mer frequency, TF over GST control) | 1.23 fold enrichment (6-mer frequency, TF over GST control) | 1.31 fold enrichment (6-mer frequency, TF over GST control) | 1.14 fold enrichment (6-mer frequency, TF over GST control) | 1.25 fold enrichment (6-mer frequency, TF over GST control) | 1.19 fold enrichment (6-mer frequency, TF over GST control) | 1.21 fold enrichment (6-mer frequency, TF over GST control) | 1.31 fold enrichment (6-mer frequency, TF over GST control) | 1.3 fold enrichment (6-mer frequency, TF over GST control) |
| TTGCAC | 1.3 fold enrichment (6-mer frequency, TF over GST control) | 1.32 fold enrichment (6-mer frequency, TF over GST control) | 1.27 fold enrichment (6-mer frequency, TF over GST control) | 1.27 fold enrichment (6-mer frequency, TF over GST control) | 1.28 fold enrichment (6-mer frequency, TF over GST control) | 1.21 fold enrichment (6-mer frequency, TF over GST control) | 1.26 fold enrichment (6-mer frequency, TF over GST control) | 1.16 fold enrichment (6-mer frequency, TF over GST control) | 1.34 fold enrichment (6-mer frequency, TF over GST control) |
| AACAGC | 1.1 fold enrichment (6-mer frequency, TF over GST control) | 1.1 fold enrichment (6-mer frequency, TF over GST control) | 1.17 fold enrichment (6-mer frequency, TF over GST control) | 1.13 fold enrichment (6-mer frequency, TF over GST control) | 1.12 fold enrichment (6-mer frequency, TF over GST control) | 1.16 fold enrichment (6-mer frequency, TF over GST control) | 1.11 fold enrichment (6-mer frequency, TF over GST control) | 1.13 fold enrichment (6-mer frequency, TF over GST control) | 1.17 fold enrichment (6-mer frequency, TF over GST control) |
| TAGGTT | 1.13 fold enrichment (6-mer frequency, TF over GST control) | 1.04 fold enrichment (6-mer frequency, TF over GST control) | 1 fold enrichment (6-mer frequency, TF over GST control) | 1.11 fold enrichment (6-mer frequency, TF over GST control) | 1.08 fold enrichment (6-mer frequency, TF over GST control) | 1.08 fold enrichment (6-mer frequency, TF over GST control) | 1.14 fold enrichment (6-mer frequency, TF over GST control) | 1.13 fold enrichment (6-mer frequency, TF over GST control) | 1.16 fold enrichment (6-mer frequency, TF over GST control) |
